Source: PubChem BioAssay (EPA / NIEHS)
The source made the active and inactive calls. Rule for the calls: active = hit-call score of the fitted dose curve at least 0.9, where 1 is the maximum; inactive = score below 0.9.

Assay: ATG_NFI_CIS: Attagene CIS-FACTORIAL HepG2 Assay for human Nuclear Factor I (NFI) (AID 2282989)
Details: HepG2 cis-regulatory reporter, NFI response element transcription; actives raise or lower the signal
How it was run: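 After transient transfection of HepG2 with cis-promoter reporter constructs and 24 h dosing, RNA is reverse-transcribed, amplified, 6-FAM end-labelled and HpaI-digested before capillary analysis. Bidirectional curve fitting against DMSO.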

Compound	outcome
F[Si-2](F)(F)(F)(F)F	inactive
CNS(=O)(=O)C(F)(F)C(F)(F)C(F)(F)C(F)(F)C(F)(F)C(F)(F)C(F)(F)C(F)(F)F	inactive
COc1ccccc1C=O	inactive
CSc1ccc(Cl)cc1	inactive
CCOC(OCC)OCC	inactive
Cc1ccc(O)c(-n2nc3ccccc3n2)c1	inactive
CC1=CCC2C(=O)OC(=O)C2C1 (centres undefined)	inactive
C#CC(O)CCC (centres undefined)	inactive
OCCCc1cccnc1	inactive
CC(C)OC=O	inactive
CC1=CCC(=O)O1	inactive
CCc1cccc(C)c1N(C(=O)C(=O)O)C(C)COC (centres undefined)	inactive
CC(C)OC(=O)COc1ccc(Cl)cc1Cl	inactive
O=C(O)CCC(F)(F)C(F)(F)C(F)(F)C(F)(F)C(F)(F)C(F)(F)C(F)(F)F	inactive
CC(C)(C)c1cc(Cc2cc(C(C)(C)C)c(O)c(C(C)(C)C)c2)cc(C(C)(C)C)c1O	inactive
O=C(Cl)C(F)(F)C(F)(F)C(F)(F)C(F)(F)C(F)(F)C(F)(F)F	inactive
Nc1c(Br)cc([N+](=O)[O-])cc1Br	inactive
Nc1cc([N+](=O)[O-])cc(Cl)c1O	inactive
c1ccc(C[P+](c2ccccc2)(c2ccccc2)c2ccccc2)cc1	inactive
O=C1C=CC(=O)N1c1ccc(Cc2ccc(N3C(=O)C=CC3=O)cc2)cc1	inactive
C=CC(=O)OCC(F)(F)C(F)(F)C(F)(F)COC(=O)C=C	inactive
OCCCC(F)(F)C(F)(F)C(F)(F)C(F)(F)C(F)(F)C(F)(F)C(F)(F)C(F)(F)F	inactive
N#Cc1ccccc1O	inactive
CCCCCCCCCc1ccc(OCCO)cc1	inactive
